# According to PubChem BioAssay (NCATS):
# Results filed as inconclusive are left out. The source made the active and inactive calls. Calls come from the whole dose curve; as a rule, active = well fitted cell-killing curve with a large enough effect; inconclusive = small, poorly fitted or top-dose-only effect; inactive = flat fitted curve, though single readings scatter.
# Assay: Cell Viability - LYMP2-008 (AID 980); note: nearly all actives have a fitted effect of over 60% in size;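 for activity change, negative = cytotoxicity: cells exposed to compound for 24 h at 37 °C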
# Details: LYMP2-008 lymphoblastoid cell viability, qHTS; series mostly up to 92.2 µM; activity change, negative = cytotoxicity: at the top concentration
# Summary of the method: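 Acute cytotoxicity is scored as concentration-dependent loss of cellular ATP in a human lymphoblastoid line after 24 hr treatment at 37 C. ATP is quantified by luciferase luminescence.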
# % is set by controls: 0 for no effect and ±100 for the full control effect; potency is the fitted concentration of half-maximal effect.
SMILES,"activity change, negative = cytotoxicity",Potency
Nc1cnn([C@@H]2O[C@H](CO)[C@@H](O)[C@H]2O)c(=O)n1,4.92% (inactive),–
Oc1c(Cl)cc(Cl)c(Cl)c1Cl,-14.5% (inactive),–
CC(C)OCC1CO1 (stereo unspecified),2.73% (inactive),–
C/C(Cl)=C/CCl,3.55% (inactive),–
O=c1[nH]ncc2ccccc12,-1.55% (inactive),–
O=[N+]([O-])c1cccc(I)c1,-9.38% (inactive),–
Nc1ccc2c(c1)C(=O)c1ccccc1C2=O,-23.4% (inactive),–
c1ccc2c(c1)ccc1ccccc12,3.06% (inactive),–
Cc1ccc(C(=O)O)cc1[N+](=O)[O-],-15.4% (inactive),–
Nc1cc(C(=O)O)c(O)c(S(=O)(=O)O)c1,-2.53% (inactive),–
c1ccncc1,-12.2% (inactive),–
CC(=O)OC1CC(C)OC(C)O1 (stereo unspecified),-2.56% (inactive),–
O=C(OCc1ccccc1)c1ccccc1O,0.749% (inactive),–
C/C=C/C=C/C=O,–,39.8 µM (active)
c1c[nH]cn1,-1.39% (inactive),–
c1ccc(SCCSc2ccccc2)cc1,-3.51% (inactive),–
O=C(O)/C=C/c1ccc(/C=C/C(=O)O)cc1,2.59% (inactive),–
CCCCOC(=O)COc1ccc(Cl)cc1Cl,-0.0958% (inactive),–
CC(=O)OC(C(=O)c1ccccc1)c1ccccc1 (stereo unspecified),-10.8% (inactive),–
CCCCCCN,0.399% (inactive),–
CCC(Cl)CC(Cl)C(Cl)C(Cl)C(Cl)C(C)Cl (stereo unspecified),-7.78% (inactive),–
COc1ccc(C)cc1N,-5.09% (inactive),–
CCc1ccc(C(c2ccc(CC)cc2)C(Cl)Cl)cc1,2.61% (inactive),–
O=[N+]([O-])c1ccccc1Nc1ccccc1,4.18% (inactive),–
COc1cc(-c2ccc(N=C=O)c(OC)c2)ccc1N=C=O,-10.9% (inactive),–
COc1ccc(C(=O)Nc2ccccc2)cc1[N+](=O)[O-],-1.85% (inactive),–
